# High-throughput results (PubChem)
# Hits are enriched below; roughly 0.4% of the tested compounds scored in any of these assays.
# FMDV FLuc = Primary qHTS Assay for Foot and Mouth Disease Virus Antivirals against NCGC Sytravon and CBC Compound Libraries: Firefly Luciferase Signal. FMDV antiviral cell assay, firefly luciferase signal. Potency, µM (top dose mostly 57.5 µM), most hits filed as inhibitors. 120,000 compounds, 0.23% hits. AID 1745856, 2022; note: nearly all actives have a fitted effect of over 60% in size
# FMDV Renilla = Primary qHTS Assay for Foot and Mouth Disease Virus Antivirals against NCGC Sytravon and CBC Compound Libraries: Renilla Luciferase Signal | 120,000 compounds, 0.32% hits | Potency, µM (titrated, usually from 57.5 µM), usual class: inhibitors | AID 1745857, 2022 | FMDV replicon cells, Renilla luciferase signal; note: nearly all actives have a fitted effect of over 55% in size
# Numbers stand for hits; i = inactive; ? = inconclusive; ! = not confirmed by another sample; [ ] = remark or other dose. Calls come from the whole dose curve.
SMILES,FMDV FLuc,FMDV Renilla
COc1ccc(-c2nc(CS(=O)(=O)CC(=O)NCc3cccnc3)c(C)o2)cc1,i,i
Cc1ccccc1-n1nnnc1SCc1nc(N)c2ccccc2n1,i,i
O[C@@H](COc1cccc2ncccc12)CN1CCN(C2c3ccccc3[C@@H]3[C@H](c4ccccc42)C3(F)F)CC1 (some centres not stated),i[11.5 µM],25µM
CN(C)c1ccc(NC(=O)CC2C=CCC2)cc1 (configuration not stated),i,i
Cn1cc(C(=O)N2CCN(Cc3ccc(Cl)cc3)CC2)c(-c2ccc3c(c2)OCCCO3)n1,i,i
O=C(COC(=O)c1ccccc1-c1ccc(C(F)(F)F)cc1)c1cccc([N+](=O)[O-])c1,10µM,8.9µM
CCCCc1ccc(NC(=O)COc2cccc3c(=O)n(C)ccc23)cc1,?,8.91µM
COc1ccc(/C=C\c2onc(C)c2S(=O)(=O)N2CCC(C(=O)Nc3ccc(C)c(F)c3)CC2)cc1,i,i
CC(=O)c1c(C)[nH]c(C(=O)C(C)OC(=O)c2ccc(F)cc2Cl)c1C (configuration not stated),20µM,8.9µM
Cc1nc(C)c(-c2ccc(SCC(=O)Nc3ccc(F)c(F)c3)nn2)s1,?,7.9µM
Cc1ccnc(NS(=O)(=O)c2ccc(NC(=O)c3nc(SC(C)C)ncc3Cl)cc2)n1,i,i
Fc1ccc(NC(=S)N(Cc2ccccc2)Cc2ccccc2)cc1,i,i
CC(C)=CC(=O)Nc1ccc(OC2CCCC2)cc1,i,i
CCn1c2c(c(=O)n3ncc(C(=O)Nc4ccc(F)c(Cl)c4)c13)CN(Cc1ccc(OC)cc1)CC2,i,i
CCC(Sc1nc2nccnc2c(=O)n1CCc1ccccc1)C(=O)Nc1cccc(OC)c1 (configuration not stated),i,i
Cc1ccc(C(=O)OCC(=O)c2ccco2)s1,i,i
CCOC(=O)Cn1nc(C)c(NC(=O)COc2ccc(Cl)cc2C)c1C,?,10µM
CC(c1nc2ccccc2s1)N(C)S(=O)(=O)c1ccccc1 (configuration not stated),i,i[1.06 µM]
Cn1c(=O)c2c(ncn2CC(=O)OCc2cccc3ccccc23)n(C)c1=O,i,i
Cc1nc2cc(NC(=O)c3ccc(F)cc3)ccc2o1,i,i
COC(=O)C1CN(Cc2ccc(OC)cc2)CCS(=O)(=O)N1Cc1ccc(Cl)cc1 (configuration not stated),i,i
CN(CC(=O)N(C)C1CCCc2ccccc21)c1ncnc2nc[nH]c12 (configuration not stated),i,i
CCN(CC)C(C)CN1c2ccccc2Sc2ccccc21 (configuration not stated),i[11.5 µM],i
O=C(Nc1ccc(C23CC4CC(CC(C4)C2)C3)cc1)c1cccc(Cl)c1,0.35µM,i
O=C(CCc1ncc(-c2ccc(Cl)cc2)o1)Nc1cc(F)cc(F)c1,i,i
SMILES,FMDV FLuc,FMDV Renilla
CCCCCS(=O)(=O)c1oc(-c2cccs2)nc1S(=O)(=O)c1ccc(C)cc1,i,i
N#Cc1ccc(S(=O)(=O)N2CCN(C(=O)c3cnn(Cc4ccccc4Cl)c3)CC2)cc1,i,i
CCOCCCNC(=O)CSCc1nc(-c2ccc(C)cc2)oc1C,i,i
COc1ccc(F)cc1C(=O)/C=C/c1cccc(C#N)c1,3.5µM,?
CCS(=O)(=O)c1ncc(Cl)c(C(=O)N(Cc2ccccc2)Cc2ccco2)n1,22µM,i
O=C(COC(=O)c1cc(-c2cccs2)nc2ccccc12)NCC1CCCO1 (configuration not stated),i,i
Cc1nc2cc(-c3cccc(F)c3)nn2c(C)c1CCC(=O)Nc1ccc(F)c(Cl)c1,2.2µM,i
CN(Cc1cccs1)C(=O)CCl,?,28.2µM
COc1ccc(-c2nsc(NC(=O)COc3ccccc3OC)n2)cc1,i,i
CC(C)(C)c1cc(-c2nc3ccccc3[nH]2)n[nH]1,2.8µM,i
COc1cccc(NC(=O)CN(C)S(=O)(=O)c2ccc3nc(C)sc3c2)c1,i,i
CC(C)(C)c1ccc(N=Cc2cccs2)cc1,i,i
O=C(Nc1ccc(OC2CCCC2)cc1)c1ccncc1,i,5µM
O=C(Nc1ccc(N2CCN(Cc3ccccc3)CC2)cc1)c1cnc2ccccc2n1,?,7.9µM
O=C(/C=C/c1ccc(Cl)c(Cl)c1)c1ccccc1OC(F)F,i,i
COc1ccc(NC(=O)CCS(=O)(=O)c2ccc3c(c2)OCCO3)cc1Cl,i,i
Cc1cc(C)nc(NS(=O)(=O)c2ccc(NC(=O)c3nc(SC(C)C)ncc3Cl)cc2)n1,i,11.2µM
Cn1c(=O)c2c(ncn2Cc2ccc(Cl)c(Cl)c2)n(C)c1=O,i,?
CCCCCOC(=O)CSc1nc2c(c(=O)[nH]c(=O)n2C)n1Cc1ccc(C)cc1,i,i
Cc1cccc(N2CCN(c3ncnc4c3nc3n4CCCCC3)CC2C)c1 (configuration not stated),2.8µM,2.5µM
Cc1cc2nc(COC(=O)c3cccc(NC(=O)c4ccc(C(C)(C)C)cc4)c3C)cc(=O)n2o1,i,i
Cc1cc(C(=O)Cn2c(Cl)nc3c2c(=O)n(C)c(=O)n3C)c(C)n1CCc1ccccc1,28µM,7.9µM
O=C(CSc1nnc2ccc(-c3ccco3)nn12)N1CCOCC1,i,i
Cc1nc(CN2CCN(S(=O)(=O)c3ccccc3Cl)CC2)cs1,i,i
CSc1nc2ccc(S(=O)(=O)NCc3ccccc3)cc2s1,i,i
SMILES,FMDV FLuc,FMDV Renilla
O=C(COC(=O)c1ccccc1-c1ccc(C(F)(F)F)cc1)c1ccc([N+](=O)[O-])cc1,i,i
O=C(Cn1nc(-c2cccs2)c2ccccc2c1=O)NC1CCCC1,i,i
Cc1ccc(-n2ncc3c(NC4CCCCCC4)ncnc32)cc1Cl,i,i
COc1ccc(F)cc1C(=O)/C=C/c1ccc(C#N)cc1,i,i
O=C1CN(C(=O)Cc2ccc(F)cc2)C(c2ccc(F)cc2)c2cc(Cl)ccc2N1 (configuration not stated),i,i
CCn1c(SCC(=O)c2ccc(Cl)s2)nnc1-c1ccc(OC)cc1,i,i
COc1ccc(OC)c(-c2nc3c(c(=O)[nH]2)Cc2ccccc2O3)c1,i,i
Brc1ccc(CN2CCc3nc(N4CCN(c5ncccn5)CC4)ncc3C2)cc1,i,?
CC(C)S(=O)(=O)c1oc(-c2ccc(F)cc2)nc1S(=O)(=O)c1ccccc1,?,i
N#Cc1ccc(Oc2ccc(Cl)c(Oc3ccc(C#N)c(C#N)c3)c2)cc1C#N,?,2.5µM
Cc1cccc(C(=O)N2CCN(Cc3ccc(-c4cccc(F)c4)s3)CC2)n1,10µM,?
Nc1nccnc1C(=O)NCc1ccc(Oc2cccc(F)c2)nc1,?,8.9µM
CCC(CC)C(=O)Nc1nnc(SCc2cc(=O)c3ccccc3[nH]2)s1,13µM,8.9µM
O=C(Nc1ccc(S(=O)(=O)N2CCCCC2c2cccnc2)cc1)c1ccc(Br)cc1 (configuration not stated),25µM,?
CCC(C(=O)Nc1sc2c(c1C#N)CCCC2)n1cnc2c1c(=O)n(C)c(=O)n2C (configuration not stated),i,i
Cc1cccc(OCCCC(=O)Nc2ccc3c(C)cc(=O)oc3c2)c1,i,i
CCOC(=O)N1CCN(c2ncc3c(n2)CC(c2ccc(OC)c(OC)c2)CC3=O)CC1 (configuration not stated),i,i
COc1ccc(C(=O)NCCc2csc(-c3ccc(Cl)cc3)n2)cc1,i,i
COc1ccc(-c2noc(N3CCN(c4ccc(Cl)cc4)CC3)n2)cc1OC,i,i
O=c1c2cnc(N3CCc4ccccc4C3)nc2ccn1-c1ccccc1,25µM,?
CCSCCC(=O)NCCC(=O)N(C)Cc1ccccc1,i,i
C(=Nc1ccccc1)c1ccc(-c2cccs2)s1,?,8.9µM
CCc1ccc2occ(CC(=O)Nc3ccc(C)c(C)c3)c2c1,25µM,?
